# Results as given in PubChem BioAssay (Tox21).
# Inconclusive results are not listed. A call without a number means that no potency is given here. Values without a mark were called inactive. The source made the active and inactive calls. The call rests on the fitted dose curve.
# Experiment: qHTS assay to identify small molecule antagonists of the sonic hedgehog signaling (Shh) pathway (AID 1259369); further: nearly all actives have a fitted effect of over 45% in size
# Conditions: NIH/3T3 Gli1-Luc reporter, Shh antagonist, luminescence 24 h; series mostly up to 92.4 µM
# Excerpt: U.S. Tox21 Program National Center for Advancing Translational Sciences [NCATS] NIH Chemical Genomics Center [NCGC] U.S. Environmental Protection Agency [EPA] National Institutes of Environmental Health Sciences [NIEHS] National Toxicology Program [NTP] U.S. Food and Drug Administration [FDA] Tox21 Assay Overview: The sonic hedgehog (Shh) pathway is essential for normal embryonic development. Dysregulation of the Shh pathway can cause severe developmental defects in organs. Therefore chemicals that interfere with the pathway are potential developmental toxicants. A cell line designated 3T3Gli1-Luc (DMB/OARSA/CFSAN/FDA, Laurel, MD), a NIH/3T3 derived clone containing stably integrated Gli1-Luc reporter is used to detect chemical interference of the Shh pathway, by changes in the expression of the firefly Luc gene under the control of the Gli1 transcriptional response element. This cell line was used to screen Tox21 libraries for identifying and prioritizing the potential developmental toxicants that interfere Shh pathway. Conditioned medium-stimulated mode was used to screen for chemicals inhibiting Shh signaling.
# Tox21 Assay Protocol Summary: 3T3 Gli1-Luc cells were dispensed at 2,000 per well in 5uL of culture medium into white solid bottom 1536-well plates (Greiner Bio-One, Monroe, NC) using a Multidrop Combi (Thermo Scientific, Waltham, MA) dispenser. The assay plates were incubated at 37 C and 5% CO2 for 4hr, and then 23nL of compounds dissolved in DMSO and positive control were transferred using a Pintool station (Wako, San Diego, CA). The compound transfer was followed by the addition of 1ul conditioned medium or assay buffer using two separate tips of Flying Reagent Dispenser (FRD, Aurora Discovery, San Diego, CA). The assay plates were incubated at 37C and 5% CO2 for 24hr. For luciferase read, 4uL of Amplite Luciferase reporter gene assay reagent (AAT Bioquest, Inc. Sunnyvale, CA) was added to each well of the assay plates using FRD and incubated at room temperature for 30min. The luminescence signal was measured using a ViewLux plate reader (Perkin Elmer, Shelton, CT).
# Potency means the concentration at half of the fitted maximal effect.
Structure (SMILES),Potency,"activity change, negative = inhibition"
C/C(=N\O)[C@@H](C)NCC(C)(C)CN[C@H](C)/C(C)=N/O,inactive,
NCCC(O)(P(=O)(O)O)P(=O)(O)O,inactive,
C[C@]12CCC(=O)C=C1CC[C@@H]1[C@@H]2CC[C@@]2(C)[C@H]1CC[C@]2(O)C(=O)CO,inactive,
CCCCC(=O)O[C@]1(C(=O)CO)[C@H](C)C[C@H]2[C@@H]3CCC4=CC(=O)C=C[C@]4(C)[C@@]3(F)[C@@H](O)C[C@@]21C,inactive,
CCOc1ccc2nc(N)sc2c1,inactive,
CC/C=C\CCOC(=O)C(C)C,inactive,
CCN(CC)CCNC(=O)COc1ccc(Cl)cc1,inactive,
CCCCCCC,inactive,
CC(C)(C)C1CCCCC1=O (stereo not given),inactive,
CCN(CC)CC1CCCCN1CC(=O)N1c2ccccc2C(=O)Nc2cccnc21 (stereo not given),inactive,
O=C(CCCl)NCc1ccccc1,inactive,
O=C(O)[C@@H](O)[C@H](O)[C@H](O)[C@@H](O)C(=O)O,inactive,
CCCNC(C)(C)COC(=O)c1ccccc1,inactive,
COc1ccccc1OCC(O)COC(N)=O (stereo not given),inactive,
O=C1CCC(C2CCCCC2)CC1,inactive,
OCc1c2ccccc2cc2ccccc12,inactive,
CC1=NN(c2cc(Cl)c(S(=O)(=O)O)cc2Cl)C(=O)C1N=Nc1ccc(S(=O)(=O)O)cc1 (stereo not given),inactive,
CC1CN(c2ccccc2)NC1=O (stereo not given),inactive,
O=C1Nc2ccc([N+](=O)[O-])cc2C1=O,inactive,
O=[N+]([O-])c1nccn1CO[C@@H](CO)[C@H](O)CO,inactive,

Structure (SMILES),Potency,"activity change, negative = inhibition"
CC(C)O,29.3 µM (active),
CCOc1ccccc1N,inactive,
OCCN(CCO)c1ccccc1,inactive,
C=CCc1cc(OC)c(O)c(C(=O)NCCO)c1,inactive,
Cc1ccsc1C(=CCCN1CCC[C@@H](C(=O)O)C1)c1sccc1C,inactive,
FC(F)(F)C(F)(F)C(F)(F)C(F)(F)C(F)(F)C(F)(F)C(F)(F)C(F)(F)Br,inactive,
CC(C)(CO)[C@@H](O)C(=O)NCCC(=O)O,inactive,
CC/C=C\CCOC(=O)CCCCC,inactive,
CCN[C@H]1CN(CCCOC)S(=O)(=O)c2sc(S(N)(=O)=O)cc21,inactive,
NC/C=C/C(=O)O,inactive,
Cc1nnc(SCC2=C(C(=O)O)N3C(=O)[C@@H](NC(=O)Cn4cnnn4)[C@H]3SC2)s1,inactive,
Cc1cc2c(s1)Nc1ccccc1N=C2N1CCN(C)CC1,inactive,
CC(C)C[C@H](NC(=O)OCC1c2ccccc2-c2ccccc21)C(=O)O,inactive,
CCCCCCCCCC#N,24.2 µM (active),
CCOC(=O)c1cc(=O)c2c(OCC(COc3cccc4oc(C(=O)OCC)cc(=O)c34)OC(=O)[C@@H](N)CCCCN)cccc2o1,inactive,
CC(C)NCC(O)COc1ccc(CCOCC2CC2)cc1 (stereo not given),inactive,
Oc1ccccc1F,inactive,
NNS(=O)(=O)c1ccc(Oc2ccc(S(=O)(=O)NN)cc2)cc1,inactive,
C[C@@H]1CN(c2c(F)c(F)c3c(=O)c(C(=O)O)cn(C4CC4)c3c2F)C[C@H](C)N1,,7.04% [at 19 µM]
COc1ccccc1N1CCN(CCCNc2cc(=O)n(C)c(=O)n2C)CC1,inactive,
